# Reference: paper PMC5540273 (PLoS ONE, 2017)
# Tests used:
# [1] = tested on: T1, RSK1(Kin.Dom.2-C-terminal)
# T1 construct: gene RPS6KA1
# [2] = tested on: T2, RSK4(Kin.Dom.2-C-terminal)
# T2 construct: gene RPS6KA6
# [3] = tested on: TYK2(JH1domain-catalytic)
# 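Further: kd values determined as follow-up on hits from a single-replicate KINOMEscan panel screen.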
structure (smiles),measurement,setting,value
CCCCCc1nc2c(N)ncnc2n1CCCCC [SKF-97255],Kd,ROCK1,0.28 µM
CNc1ncnc2[nH]ncc12 [SKF-18355],Kd,ROCK1,0.38 µM
same,Kd,ROCK2,0.33 µM
CC(C)(C)n1cnc2c(N)ncnc21 [SKF-97359],Kd,[1],> 10 µM
same,Kd,SgK110,> 10 µM
CN1c2ccc(NCc3ccc(F)cc3)cc2-c2c(cnn2C)S1(=O)=O,Kd,[2],> 10 µM
CN1c2ccc(CNc3ccc(F)cc3)cc2-c2c(cnn2C)S1(=O)=O,Kd,SGK2,> 10 µM
CSc1ccc(-c2cc3ncnc(SCC(=O)O)c3s2)cc1,Kd,SRPK2,> 10 µM
COc1ccc(Nc2nccc(N3CCC(NC(=O)Nc4cc(C)ccc4C)C3)n2)cc1 (centres unmarked) [GSK1379741],Kd,STK36,1.6 µM
Cn1ccc2ncnc(Oc3ccc(NC(=O)Nc4ccncc4)c(Cl)c3)c21,Kd,STK39,> 10 µM
O=C(NCCNc1ccnc(Nc2ccc(F)cc2)n1)c1cc2ccccc2s1 [GSK1379874],Kd,TESK1,> 10 µM
same,Kd,TXK,> 10 µM
N#Cc1ccc(-c2cc(-c3c[nH]nc3-c3ccccn3)ccn2)cc1 [GW693028],Kd,TGFBR2,0.58 µM
c1ccc(-c2cc(-c3c[nH]nc3-c3ccccn3)ccn2)cc1 [GW576604],Kd,TNNI3K,> 10 µM
CCn1cnc2c(N)ncnc21 [GW345098],Kd,TRPM6,0.24 µM
CN(C1=C(c2ccccc2)C(=O)NC1=O)c1ccccc1 [SB-334860],Kd,TXK,> 10 µM
Cc1ccc(NC(=O)c2ccnc(N3CCN(C)CC3)c2)cc1-c1ccc(C(=O)NCC2CC2)cc1 [GW775604],Kd,[3],> 10 µM
same,Kd,ULK2,> 10 µM
NS(=O)(=O)c1cccc(-c2ccc3nccc(-c4cccc(S(N)(=O)=O)c4)c3c2)c1 [GW867253],Kd,ULK2,> 10 µM
O=C1NC(=O)C(N2CCc3ccccc32)=C1c1cccc(Cl)c1 [SB-408010],Kd,WNK4,> 10 µM
